About 3,700 (1%) of roughly 360,000 compounds were called active. The list comes from a sample in which actives are over-represented; it also holds similar structures and randomly drawn compounds. Unmarked numbers belong to inactive results. No stated cut-off is given here; in the data, active means activation above about 30%; inactive means the rest.
molecular target: D(1A) dopamine receptor (Homo sapiens) (UniProt P21728); test: Allosteric Agonists of the Human D1 Dopamine Receptor: qHTS; settings: HEK293 T-REx D1 cells, calcium flux, agonist mode; at 2 µM; hits give high values; further: 0% is about no effect
How it was run: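 Agonism was scored from calcium flux recorded over 180 s (1 read/s) after pintool compound addition, following a 10-cycle baseline. Cells were inducible force-coupled HEK293 TREx D1, plated overnight at 30 C and loaded with no-wash calcium dye.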

Sequence of D(1A) dopamine receptor (Homo sapiens) (P21728 whole entry, looked up): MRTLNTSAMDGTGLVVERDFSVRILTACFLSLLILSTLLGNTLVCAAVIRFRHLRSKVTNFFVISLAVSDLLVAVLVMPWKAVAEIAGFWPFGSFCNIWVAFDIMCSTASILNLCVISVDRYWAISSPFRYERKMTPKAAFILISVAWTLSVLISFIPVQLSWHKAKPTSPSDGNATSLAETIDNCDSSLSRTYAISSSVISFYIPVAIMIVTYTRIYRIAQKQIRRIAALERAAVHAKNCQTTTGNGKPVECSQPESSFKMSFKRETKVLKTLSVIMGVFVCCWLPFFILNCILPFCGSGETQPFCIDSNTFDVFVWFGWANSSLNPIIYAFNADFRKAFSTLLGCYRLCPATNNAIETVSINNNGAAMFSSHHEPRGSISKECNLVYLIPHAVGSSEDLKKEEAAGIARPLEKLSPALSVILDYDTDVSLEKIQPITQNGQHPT

Structure (SMILES) | activation
CCOc1ccc(NC(=O)Cn2cc(C(=O)c3ccc(C)cc3)c(=O)c3cc4c(cc32)OCCO4)cc1 | 4.93%
CCc1ccccc1NC(=O)N1CCN(C(=O)c2nsc3ccccc23)CC1 | 2.7%
O=C(c1cccs1)c1cn(CCOc2ccc(Cl)cc2)c2ccccc12 | -1.61%
COCCCNC(=O)c1c(NC(=O)c2cc(=O)c3cc(C)c(C)cc3o2)sc2c1CCCC2 | -1.72%
O=C(NCCCN1CCOCC1)c1cc(-c2ccccc2F)no1 | 2.58%
O=C(O)CCCCCCCCc1cn(CN2C(=O)c3ccccc3C2=O)nn1 | 2.36%
O=C(CSc1ncc(CO)n1Cc1ccc(Cl)cc1)NCc1ccc(F)cc1 | -0.41%
COc1ccc(C(=O)C2CCCN(C(=O)c3cnsn3)C2)c(C)c1 (stereo unspecified) | 2.63%
O=C(c1ccc2c(c1)N(Cc1ccccc1)C(=O)c1ccccc1S2(=O)=O)N1CCCC1 | 0.455%
CC(C)/C=N/NC(=O)c1cc(Br)ccc1O | 32.1% (active)
COc1cccc(CN(C)CC(O)COC(c2ccccc2)c2ccccc2C)c1 (stereo unspecified) | 5.2%
Cc1oc(C)c2c(=O)cc(-c3ccc4c(c3)OCO4)cc(OC(=O)c3ccc(Cl)cc3)c12 | 5.82%
COc1ccccc1CNS(=O)(=O)c1ccc2c(c1)NC(=O)CS2 | 4.9%
CCOC(=O)CC1C(=O)NCCN1c1nc2c(C)cccn2c(=O)c1/C=C1\SC(=S)N(C(C)CC)C1=O (stereo unspecified) | 265% (active)
CSCCC(NC(=O)COc1ccccc1)C(=O)OCCOc1ccc(F)cc1 (stereo unspecified) | 2.91%
Cc1cc(OCCN2CCCC2)ccc1C(C)C | 2.99%
O=C(COC(=O)c1c2c(nc3ccccc13)CCCC2)c1ccc(Br)s1 | 8.91%
COc1ccc(S(=O)(=O)c2c(Nc3cccc(Cl)c3)sc(C(=O)c3ccccc3)c2N)cc1 | 75.8% (active)
O=C(CCc1ccccc1)Nc1nn[nH]n1 | 3.14%
COc1ccc(C(=O)CN2C(=O)NC(C)(c3ccc(C)cc3)C2=O)cc1OC (stereo unspecified) | 26.6%
N#Cc1nc(Nc2cc(F)cc(Cl)c2)nc(NC2CCCC2)n1 | 11.1%
COC(=O)c1c(NC(C)=O)sc(C(=O)Nc2ccccc2OC)c1C | 2.77%
Fc1ccccc1CCNc1nnnn1-c1ccccc1 | 5.56%
CCOc1ccc(NC(=O)c2c(NC(=O)Cc3ccccc3)sc3c2CCC(C)C3)cc1 (stereo unspecified) | -0.648%
CCOc1cc(/C=C(\C#N)c2nc(-c3cccs3)c(NC(C)=O)s2)ccc1O | 115% (active)
COc1ccc(S(=O)(=O)c2c(Nc3ccc(C)cc3)sc(C(=O)c3ccc(C)cc3)c2N)cc1 | 56.2% (active)

Source: PubChem BioAssay AID504660 (National Center for Advancing Translational Sciences (NCATS), 2011)
